For 61 compounds, inhibition results are on record in PubChem BioAssay AID504329 (Southern Research Specialized Biocontainment Screening …, 2011).

The campaign covered roughly 340,000 compounds. About 1,000 (0.29%) were called active. The list is a sample of the results. Entries with a potency or affinity are not part of this list. Values without a mark were called inactive. Rule as the data show it: inconclusive = inhibition above about 27% without an active follow-up result; inactive = below that.

The nature of this assay: NS1A inhibition, H1N1 influenza, cell based functional assay (AID 504329). The conditions noted are these: percent inhibition, at 12.5 µM, active compounds read high.
The inhibition is the change of the read-out against control, counted positive when it falls. Turning to `Cc1ccc(NC(=O)c2cc(-c3ccccc3)n[nH]2)cc1`, the inhibition was -9.32%.
Consider `COc1ccc(NC(=O)CSc2nnc(C(C)C)n2N)cc1`, for which the inhibition is 2.67%.
In the case of `O=C(Cn1c2c(c(=O)n3ncnc13)CCC2)N/N=C/c1ccc(Cl)cc1`, the inhibition was -0.52%.
In the case of `CCn1ncc(Br)c1C(=O)Nc1nccs1` it was 8%.
For `COC(=O)/C=C/c1ccc(OC(=O)c2ccncc2)cc1`, the inhibition is -0.93%.
In the case of `CC(=O)C1=C(c2ccccc2)OC(N)=C(C#N)C1c1ccccc1C` (stereo unspecified) it was 7.47%; in that of `Cn1c(CC(=O)Nc2ccccc2F)nnc1SCC(=O)NC1CCCC1`, 4.61%; in that of `O=[N+]([O-])c1ccc2c(c1)C(=Nc1ccccc1)c1ccccc1-2`, 19.1%.
The value for `Cc1cccc(N=C2NC(=O)c3cc([N+](=O)[O-])ccc32)c1` was -0.91%; that for `COc1ccc(CCNCc2ccccc2)cc1` was -9.83%.
In the case of `COc1ccc(CCNCc2ccccc2F)cc1` it was -20.5%; in that of `COc1ccc(CC(=O)NCCC2=CCCCC2)cc1`, 10.7%; in that of `COc1ccc(C(=O)NCCC2=CCCCC2)cc1`, -1.2%.
On to `CCN1C[C@@H]2[C@@H]3C(=O)N(Cc4ccccc4)C(=O)[C@@H]3[C@](CC)(C(=O)OC)N2C1=NC1CCCCC1`, for which the inhibition was -28.6%.
In the case of `Cc1ccc(NC(=O)C2CCN(S(=O)(=O)c3ccc4c(c3)C(C)(C)C(=O)N4C)CC2)c(C)c1` it was 8.27%; in that of `CCCn1c(N)c(N(CCOC)C(=O)COC(=O)CSc2cc(C)c3ccccc3n2)c(=O)[nH]c1=O`, -17.1%; in that of `Cc1cc(/C=C2\SC(=S)N(C)C2=O)c(C)n1-c1cccc(O)c1`, -1.47%.
In the case of `CN1C(=O)/C(=C\c2ccccc2OCc2ccccc2)SC1=S` it was 10.4%; in that of `Cc1cc(/C=C2\SC(=S)N(C)C2=O)c(C)n1-c1ccccc1O`, 6.77%.
In the case of `COc1ccc(O)c(/C=C2/SC(=S)N(Cc3ccccc3)C2=O)c1` it was 8.37%; in that of `CC(=O)c1c(C)[nH]c(C(=O)NC2=NCCS2)c1C`, 7.87%; in that of `O=C(CN1C(=O)NC2(CCCCC2)C1=O)Nc1cc(C(F)(F)F)ccc1N1CCOCC1`, -9.76%.
In the case of `COc1ccccc1Oc1c(C)oc2c(CN(C)C)c(O)ccc2c1=O`, the inhibition is 12.9%.
On to `COc1ccc(N/N=C(\C#N)C(=N)N2CCOCC2)cc1`, for which the inhibition was 0.407%.
The value for `Cc1[nH]c(=O)[nH]c(=O)c1CSCC(=O)OCC(=O)Nc1ccccn1` was -14.1%; that for `CCOC(=O)CCCCC(=O)c1[nH]c(=O)[nH]c1CSCCO` was 12.6%; that for `CCCCSCc1[nH]c(=O)[nH]c1C(=O)CCCCC(=O)OCC` was 1.07%.
The value for `O=C(CCCC(=O)OCC(=O)NC1CCCC1)Nc1ccccn1` was -6.66%; that for `O=C(CP(=O)(O)CC(=O)c1ccccc1)c1ccccc1` was 5.59%.
As to `O=C1c2cccnc2C(=O)N1CNc1ccc(Cl)cc1`, the inhibition is 3.28%.
Consider `COc1cccc(C(=O)NCCS(=O)(=O)NCc2cccnc2)c1`, for which the inhibition is -2.08%.
The value for `CC(C)CCNC(=O)C(CC(C)C)N(Cc1ccc2c(c1)OCO2)C(=O)c1snc(C(N)=O)c1N` (stereo unspecified) was 6.77%; that for `C=CCC1(C#N)C(SC)=NC2=C(C(=O)CC(C)(C)C2)C1c1ccc(Br)cc1` (stereo unspecified) was -5.14%.
In the case of `O=C(CN1C(=O)COc2ccccc21)Nc1ccccc1F` it was 2.27%; in that of `O=C(CN1C(=O)COc2ccccc21)Nc1ccc2c(c1)OCCO2`, 0.43%; in that of `CCOC(=O)c1sc(NC(=O)CNCc2cccnc2)c(C(=O)OCC)c1C`, -2.69%.
The value for `CCOC(=O)c1c(NC(=O)COC(=O)c2ccccn2)sc(C(=O)N(C)C)c1C` was -8.42%; that for `COCCN(C(=O)c1csnn1)C(C(=O)NC1CCCCC1)c1ccccc1F` (stereo unspecified) was -4.23%; that for `CCCSc1ccc([C@H]2N[C@@](C)(C(=O)OC)[C@H]3C(=O)N(C)C(=O)[C@@H]23)cc1` was 6.02%.
As to `COC(=O)c1cc2cc(NS(=O)(=O)c3ccc(C)cc3)ccc2s1`, the inhibition was -3.1%.
In the case of `Oc1[nH]c2ccc(Br)cc2c1N=NC(=S)Nc1ccc(F)cc1` it was -7.69%.
As to `N=C(N)N=Nc1c(O)[nH]c2ccc(Br)cc12`, the inhibition was -0.68%.
The value for `O=C(N=Nc1c(O)[nH]c2ccccc12)c1ccc(CN2CCOCC2)cc1` was 7.41%.
In the case of `NC(=S)N=Nc1c(O)[nH]c2ccccc12`, the inhibition was 14.1%.
As for `Cc1ccc(N(CC(=O)NC2CCCCC2)C(=O)CNC(=O)c2ccco2)cc1C`, the inhibition was 7.87%.
The value for `CC(C)c1ccc(C(=O)OCC(=O)NC2CCCC2)cc1` was 1.66%; that for `CCOc1ccc(N2CC(O)(c3cccs3)[N+]3=C2CCCC3)cc1` (stereo unspecified) was 2.37%.
In the case of `COc1ccccc1C(=O)NC(CCSC)C(=O)NCc1ccncc1` (stereo unspecified), the inhibition is -4.75%.
In the case of `CCc1cc2c(=O)oc(-c3ccc(F)cc3)nc2s1` it was -6.8%; in that of `COC(=O)C1CC2=C(CCC2=O)N(c2ccccc2)C1=O` (stereo unspecified), -7.88%; in that of `Cc1ccc(S(=O)(=O)N(C)C)cc1NC(=O)COC(=O)/C(=C/c1ccc(F)cc1)c1cccs1`, -0.58%.
Turning to `O=C1Nc2ccccc2C1=O`, the inhibition is 0.1%.
As for `O=C1/C(=C/c2ccccc2)Nc2ccccc21`, the inhibition was 14.7%.
The value for `O=C(COC(=O)CN1C(=O)COc2ccccc21)NCc1ccc(F)cc1` was -6.84%; that for `COc1ccc(CN(C)CC(=O)Nc2sc3c(c2C#N)CCC3)c(OC)c1` was -1.01%.
Regarding `CCc1ccc(NSc2ccccc2[N+](=O)[O-])cc1`, the inhibition is 28.4%.
In the case of `O=[N+]([O-])c1nn(-c2ccccc2)[n+]([O-])c1N1CCN(c2ccccc2F)CC1`, the inhibition was 2.62%.
Consider `CC(=O)c1ccc(NC(=S)Nc2ccc(Br)c(Cl)c2)cc1`, for which the inhibition was -4.9%.
Take `Cc1ccc(N=C2C(=O)Nc3ccccc32)cc1`: the inhibition is -4.95%.
In the case of `CC(=O)N(C)c1ccc(N=C2C(=O)Nc3ccccc32)cc1` it was 3.21%.
In the case of `C=CCn1c(SCC(=O)N(C)C)nc2cc(C(=O)O)ccc2c1=O` it was -7.19%.
